In PubChem BioAssay (EPA / NIEHS):
Inconclusive results are not listed. The source made the active and inactive calls. The calls were made as follows, unless noted: active = hit-call score of the fitted dose curve at least 0.9, where 1 is the maximum; inactive = score below 0.9.

How the values were obtained:
[1] = ATG_PBREM_CIS: Attagene CIS-FACTORIAL HepG2 Assay for human Phenobarbital-responsive Enhancer Module (PBREM) (AID 2282955); settings: HepG2 PBREM cis-reporter, Attagene multiplexed transcription; actives raise or lower the signal
Summary of the method: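 HepG2, transient MRTU transfection, 24 h dosing; RNA → oligo(dT) RT → PCR → 6-FAM extension → HpaI → CE. Bidirectional fit vs DMSO.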

[2] = biological target: Paired box protein Pax-6 (Homo sapiens) (UniProt P26367); test: ATG_Pax6_CIS: Attagene CIS-FACTORIAL HepG2 Assay for human Paired Box 6 (PAX6) (AID 2282956); settings: HepG2 CIS-FACTORIAL PAX6 reporter transcription, RNA readout; actives raise or lower the signal
Summary of the method: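 Read-out is reporter transcript level, measured by RT-PCR with fluorescent primer extension and capillary electrophoresis after 24 h dosing of transfected HepG2 cells. Activity in either direction fitted relative to DMSO control.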

[3] = ATG_PXRE_CIS: Attagene CIS-FACTORIAL HepG2 Assay for human Pregnane X Receptor Element (PXRE) (AID 2282957); settings: HepG2 Attagene CIS-FACTORIAL PXRE reporter, mRNA; actives raise or lower the signal
Summary of the method: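 Bidirectional activity, baselined to DMSO, derived from reporter mRNA fluorescence (RT-PCR plus capillary electrophoresis) in HepG2 cells bearing cis-promoter reporter units, 24 h exposure.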

[4] = ATG_PPRE_CIS: Attagene CIS-FACTORIAL HepG2 Assay for human Peroxisome Proliferator-activated Response Element (PPRE) (AID 2282958); settings: HepG2 PPRE cis-element reporter, Attagene transcription factor profiling; actives raise or lower the signal
Summary of the method: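 Transcript-level reporter induction in transfected HepG2 cells after 24 h chemical exposure, quantified by fluorescence from RT-PCR products separated by capillary electrophoresis.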

[5] = ATG_RORE_CIS: Attagene CIS-FACTORIAL HepG2 Assay for human RAR-related Orphan Receptor Element (RORE) (AID 2282959); settings: HepG2 Attagene cis-factorial RORE reporter, mRNA; actives raise or lower the signal
Summary of the method: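 Multiplexed reporter assay measuring mRNA induction from a cis promoter element in transiently transfected HepG2 cells after 24 h treatment. Detection via RT-PCR and capillary electrophoresis fluorescence; DMSO serves as baseline.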

[6] = ATG_Sox_CIS: Attagene CIS-FACTORIAL HepG2 Assay for human SRY-box transcription factor (SOX) (AID 2282960); settings: HepG2 Attagene cis-factorial SOX reporter, mRNA; actives raise or lower the signal
Summary of the method: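 Cells were transfected with reporter constructs under cis-regulatory promoters, then exposed to chemicals for 24 h. Reporter transcripts were quantified by fluorescence after RT-PCR and capillary electrophoresis; activity was fitted in both directions against DMSO.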

[7] = biological target: Transcription factor Sp1 (Homo sapiens) (UniProt P08047); test: ATG_Sp1_CIS: Attagene CIS-FACTORIAL HepG2 Assay for human Specificity Protein 1 (Sp1) (AID 2282961); settings: HepG2 Sp1 cis-reporter transcription, actives raise or lower the signal
Summary of the method: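 Measures mRNA induction of an Sp1-linked reporter in HepG2 cells 24 h post-dosing. Multiplexed reporters read by RT-PCR and capillary electrophoresis; DMSO serves as negative control and baseline.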

[8] = ATG_SREBP_CIS: Attagene CIS-FACTORIAL HepG2 Assay for human Sterol Regulatory Element Binding (SREBP) (AID 2282962); settings: HepG2 Attagene cis-factorial SREBP reporter, mRNA; actives raise or lower the signal
Summary of the method: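 Endogenous SREBP activity read as cis-element-driven reporter transcript in transiently transfected HepG2, 24 h post-dosing; quantified via RT-PCR plus capillary electrophoresis of fluorescent fragments. Gain or loss of signal fitted relative to DMSO baseline.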

[9] = biological target: Signal transducer and activator of transcription 3 (Homo sapiens) (UniProt P40763); test: ATG_STAT3_CIS: Attagene CIS-FACTORIAL HepG2 Assay for human Signal Transducer and Activator of Transcription 3 (STAT3) (AID 2282963); settings: HepG2, Attagene cis-factorial STAT3 reporter transcription; actives raise or lower the signal
Summary of the method: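 Readout: fluorescent reporter mRNA fragments resolved by capillary electrophoresis. Setup: HepG2 transfected with MRTUs reporting endogenous transcription-factor activity, dosed 24 h. Gain or loss of signal fitted bidirectionally against DMSO control.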

[10] = ATG_TA_CIS: Attagene CIS-FACTORIAL HepG2 Assay for human TA Basal Promoter (AID 2282964); settings: HepG2 Attagene CIS-factorial TA basal promoter reporter; actives raise or lower the signal
Summary of the method: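 Multiplexed mRNA reporter assay, HepG2, 24 h. Reporter cDNA amplified, 6-FAM primer-extended, HpaI-cut, CE-sized; DMSO = negative control and baseline.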

[11] = ATG_TCF_b_cat_CIS: Attagene CIS-FACTORIAL HepG2 Assay for human T-Cell-Factor with beta-catenin (TCF/b-cat) (AID 2282965); settings: HepG2 TCF/beta-catenin cis-reporter transcription, actives raise or lower the signal
Summary of the method: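 Cells of the HepG2 line carry transiently transfected reporter units whose promoters respond to endogenous factors. Twenty-four hours post-dosing, reporter mRNA induction is measured by fluorescent RT-PCR and capillary electrophoresis, with DMSO as baseline.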

[12] = ATG_TAL_CIS: Attagene CIS-FACTORIAL HepG2 Assay for human TAL Basal Promoter (AID 2282966); settings: HepG2 Attagene cis-factorial TAL promoter reporter; actives raise or lower the signal;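 also: background control endpoint measuring basal TAL promoter reporter mRNA not a specific factor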
Summary of the method: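 Human hepatoma HepG2 cells, transfected with promoter-regulated reporter units, were treated 24 h. Reporter transcript levels, measured through RT-PCR and capillary electrophoresis, were fitted for gain or loss relative to DMSO.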

[13] = ATG_TGFb_CIS: Attagene CIS-FACTORIAL HepG2 Assay for human Transforming Growth Factor (TGF) (AID 2282967); settings: HepG2 Attagene CIS TGFb reporter, mRNA transcription; actives raise or lower the signal
Summary of the method: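 Transcript-level reporter readout: HepG2 transfectants, 24 h exposure, RNA to cDNA, reporter-specific PCR, fluorescent primer extension, capillary sizing against ROX standards. Gain- or loss-of-signal relative to DMSO.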

[14] = ATG_VDRE_CIS: Attagene CIS-FACTORIAL HepG2 Assay for human Vitamin D Receptor Element (VDRE) (AID 2282968); settings: HepG2 VDRE cis-reporter transcription, actives raise or lower the signal
Summary of the method: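 Transient MRTU transfection of HepG2, 24 h compound exposure. Readout: reporter transcripts via RT-PCR and capillary electrophoresis, fluorescence. Bidirectional fit vs DMSO.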

[15] = biological target: Estrogen receptor (Homo sapiens) (UniProt P03372); test: ATG_ERa_TRANS: Attagene TRANS-FACTORIAL HepG2 Assay for human Estrogen Receptor alpha (ERa) (AID 2282970; active = hit-call score of the fitted dose curve at least 0.9, where 1 is the maximum); settings: HepG2 Attagene TRANS ERa GAL4 reporter, mRNA
Summary of the method: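 Signal derives from fluorescence of labelled reporter PCR fragments separated by capillary electrophoresis. HepG2 cells transiently carrying multiple GAL4-UAS reporter units were treated 24 hours, and induction above DMSO baseline was fitted as activity.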

[16] = biological target: X-box-binding protein 1 (Homo sapiens) (UniProt P17861); test: ATG_Xbp1_CIS: Attagene CIS-FACTORIAL HepG2 Assay for human X-box Binding Protein 1 (XBP1) (AID 2282972); settings: HepG2 XBP1 cis-element reporter, Attagene multiplex; actives raise or lower the signal
Summary of the method: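 Reporter transcripts were quantified by RT-PCR with fluorescent primer extension and capillary electrophoresis after 24 h chemical exposure. Cells: transiently transfected HepG2 carrying cis-regulated reporter constructs; data fitted bidirectionally relative to DMSO.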

[17] = ATG_M_19_TRANS: Attagene TRANS-FACTORIAL HepG2 Assay for M19 Transcription Factor (Internal Marker) (AID 2282974; active = hit-call score of the fitted dose curve at least 0.9, where 1 is the maximum); settings: HepG2 Attagene TRANS-FACTORIAL M19 internal marker reporter
Summary of the method: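 After transfection of HepG2 with GAL4-UAS-driven reporter constructs, cells are dosed for 24 h. Total RNA is reverse-transcribed, reporter sequences PCR-amplified and labelled, then HpaI-digested and sized by capillary electrophoresis.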

[18] = ATG_GAL4_TRANS: Attagene TRANS-FACTORIAL HepG2 Assay for GAL4 (Internal Marker) (AID 2282976; active = hit-call score of the fitted dose curve at least 0.9, where 1 is the maximum); settings: HepG2 Attagene TRANS GAL4 internal marker reporter
Summary of the method: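 Liver HepG2 line bearing multiplexed GAL4-UAS reporter constructs; 24 h chemical treatment. Transcripts were quantified as fluorescent fragments on capillary electrophoresis after RT-PCR and HpaI cut, with activity fitted upward from DMSO.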

[19] = biological target: Nuclear receptor subfamily 1 group I member 3 (Homo sapiens) (UniProt Q14994); test: ATG_CAR_TRANS: Attagene TRANS-FACTORIAL HepG2 Assay for human Constitutive Androstane Receptor (CAR) (AID 2282969; active = hit-call score of the fitted dose curve at least 0.9, where 1 is the maximum;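 also: activators raise reporter mRNA above DMSO so AC50 marks induction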); settings: HepG2 Attagene TRANS-FACTORIAL CAR reporter
Summary of the method: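 Transiently transfected HepG2, multiplex TRANS reporters (CAR-Gal4 chimera driving GAL4-UAS reporter). 24 h dosing. Readout: reporter transcript by RT-PCR + capillary electrophoresis, fluorescence intensity; positive direction vs DMSO.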

[20] = biological target: Steroid hormone receptor ERR1 (Homo sapiens) (UniProt P11474); test: ATG_ERRa_TRANS: Attagene TRANS-FACTORIAL HepG2 Assay for human Estrogen-Related Receptor alpha (ERRa) (AID 2282971; active = hit-call score of the fitted dose curve at least 0.9, where 1 is the maximum); settings: HepG2 Attagene TRANS reporter, ERRa transactivation
Summary of the method: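 Signal gain relative to DMSO for an ERRa-Gal4 chimeric receptor, read as reporter mRNA by RT-PCR/capillary electrophoresis. Human HepG2 liver cells, transient multiplex reporter transfection, 24 h chemical exposure.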

Sequence of Transcription factor Sp1 (Homo sapiens) (P08047 whole entry, looked up): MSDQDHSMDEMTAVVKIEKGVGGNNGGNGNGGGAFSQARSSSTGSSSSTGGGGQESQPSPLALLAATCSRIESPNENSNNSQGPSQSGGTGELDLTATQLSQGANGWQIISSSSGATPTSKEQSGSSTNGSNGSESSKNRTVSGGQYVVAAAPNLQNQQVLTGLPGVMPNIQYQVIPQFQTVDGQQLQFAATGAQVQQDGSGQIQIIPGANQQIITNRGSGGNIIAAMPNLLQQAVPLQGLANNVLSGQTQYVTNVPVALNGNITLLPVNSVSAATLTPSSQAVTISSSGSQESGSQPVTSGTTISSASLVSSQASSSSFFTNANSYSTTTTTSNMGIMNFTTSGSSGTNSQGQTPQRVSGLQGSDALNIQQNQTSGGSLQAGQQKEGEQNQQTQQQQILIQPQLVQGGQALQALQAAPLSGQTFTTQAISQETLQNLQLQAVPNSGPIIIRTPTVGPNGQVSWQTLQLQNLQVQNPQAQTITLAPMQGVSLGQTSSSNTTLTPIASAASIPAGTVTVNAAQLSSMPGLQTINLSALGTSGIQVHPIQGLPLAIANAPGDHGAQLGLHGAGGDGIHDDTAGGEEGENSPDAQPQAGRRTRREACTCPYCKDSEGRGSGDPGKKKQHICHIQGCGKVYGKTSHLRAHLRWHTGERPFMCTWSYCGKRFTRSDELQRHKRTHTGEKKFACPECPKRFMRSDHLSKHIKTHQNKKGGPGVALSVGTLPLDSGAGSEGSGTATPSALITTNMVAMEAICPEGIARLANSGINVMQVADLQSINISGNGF
Sequence of Nuclear receptor subfamily 1 group I member 3 (Homo sapiens) (Q14994 whole entry, looked up, the tested form may be a part): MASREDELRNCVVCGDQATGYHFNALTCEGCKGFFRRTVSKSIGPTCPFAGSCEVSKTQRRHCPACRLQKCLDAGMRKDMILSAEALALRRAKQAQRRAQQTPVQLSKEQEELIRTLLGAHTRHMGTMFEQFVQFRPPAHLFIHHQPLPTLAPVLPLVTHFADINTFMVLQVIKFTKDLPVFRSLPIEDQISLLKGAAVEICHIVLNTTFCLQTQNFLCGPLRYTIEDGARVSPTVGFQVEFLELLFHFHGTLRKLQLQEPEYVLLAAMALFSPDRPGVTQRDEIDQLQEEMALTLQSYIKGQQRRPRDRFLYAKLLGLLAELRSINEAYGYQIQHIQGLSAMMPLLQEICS
Sequence of Paired box protein Pax-6 (Homo sapiens) (P26367 whole entry, looked up): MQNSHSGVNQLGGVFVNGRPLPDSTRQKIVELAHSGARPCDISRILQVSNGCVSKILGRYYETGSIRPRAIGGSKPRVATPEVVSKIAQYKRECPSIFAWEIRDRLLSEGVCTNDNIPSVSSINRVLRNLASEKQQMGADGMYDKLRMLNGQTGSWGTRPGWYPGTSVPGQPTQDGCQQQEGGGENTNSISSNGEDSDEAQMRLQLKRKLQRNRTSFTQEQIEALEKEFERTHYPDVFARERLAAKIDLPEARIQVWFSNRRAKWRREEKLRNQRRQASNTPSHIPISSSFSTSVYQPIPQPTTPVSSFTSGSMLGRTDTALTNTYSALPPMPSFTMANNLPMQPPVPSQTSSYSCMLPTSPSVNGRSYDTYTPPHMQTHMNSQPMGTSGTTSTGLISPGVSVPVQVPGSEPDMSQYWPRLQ
Sequence of Estrogen receptor (Homo sapiens) (P03372 whole entry, looked up, the tested form may be a part): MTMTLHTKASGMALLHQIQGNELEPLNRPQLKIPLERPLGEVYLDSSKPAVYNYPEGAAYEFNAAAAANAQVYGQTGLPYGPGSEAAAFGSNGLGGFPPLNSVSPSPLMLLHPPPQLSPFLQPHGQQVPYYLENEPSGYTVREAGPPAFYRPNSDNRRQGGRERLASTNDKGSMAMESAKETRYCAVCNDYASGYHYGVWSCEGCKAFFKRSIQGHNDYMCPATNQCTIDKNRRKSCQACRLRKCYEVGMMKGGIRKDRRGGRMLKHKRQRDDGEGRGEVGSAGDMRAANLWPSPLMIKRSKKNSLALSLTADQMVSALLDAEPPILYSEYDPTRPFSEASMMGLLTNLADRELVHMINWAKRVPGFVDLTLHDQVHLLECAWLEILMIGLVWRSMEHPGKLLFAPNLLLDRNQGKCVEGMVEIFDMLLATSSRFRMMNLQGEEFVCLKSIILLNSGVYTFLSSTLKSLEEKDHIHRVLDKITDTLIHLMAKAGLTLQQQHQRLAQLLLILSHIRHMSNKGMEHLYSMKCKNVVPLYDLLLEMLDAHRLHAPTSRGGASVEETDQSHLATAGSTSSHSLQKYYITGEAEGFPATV
Sequence of X-box-binding protein 1 (Homo sapiens) (P17861 whole entry, looked up): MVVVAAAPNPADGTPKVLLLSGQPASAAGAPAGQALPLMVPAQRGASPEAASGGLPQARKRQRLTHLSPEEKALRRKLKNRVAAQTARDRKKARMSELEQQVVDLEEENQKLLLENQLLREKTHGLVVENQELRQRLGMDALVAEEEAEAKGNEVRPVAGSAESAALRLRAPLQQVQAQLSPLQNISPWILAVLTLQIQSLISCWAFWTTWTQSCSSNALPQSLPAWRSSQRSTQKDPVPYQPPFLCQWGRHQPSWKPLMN
Sequence of Signal transducer and activator of transcription 3 (Homo sapiens) (P40763 whole entry, looked up, the tested form may be a part): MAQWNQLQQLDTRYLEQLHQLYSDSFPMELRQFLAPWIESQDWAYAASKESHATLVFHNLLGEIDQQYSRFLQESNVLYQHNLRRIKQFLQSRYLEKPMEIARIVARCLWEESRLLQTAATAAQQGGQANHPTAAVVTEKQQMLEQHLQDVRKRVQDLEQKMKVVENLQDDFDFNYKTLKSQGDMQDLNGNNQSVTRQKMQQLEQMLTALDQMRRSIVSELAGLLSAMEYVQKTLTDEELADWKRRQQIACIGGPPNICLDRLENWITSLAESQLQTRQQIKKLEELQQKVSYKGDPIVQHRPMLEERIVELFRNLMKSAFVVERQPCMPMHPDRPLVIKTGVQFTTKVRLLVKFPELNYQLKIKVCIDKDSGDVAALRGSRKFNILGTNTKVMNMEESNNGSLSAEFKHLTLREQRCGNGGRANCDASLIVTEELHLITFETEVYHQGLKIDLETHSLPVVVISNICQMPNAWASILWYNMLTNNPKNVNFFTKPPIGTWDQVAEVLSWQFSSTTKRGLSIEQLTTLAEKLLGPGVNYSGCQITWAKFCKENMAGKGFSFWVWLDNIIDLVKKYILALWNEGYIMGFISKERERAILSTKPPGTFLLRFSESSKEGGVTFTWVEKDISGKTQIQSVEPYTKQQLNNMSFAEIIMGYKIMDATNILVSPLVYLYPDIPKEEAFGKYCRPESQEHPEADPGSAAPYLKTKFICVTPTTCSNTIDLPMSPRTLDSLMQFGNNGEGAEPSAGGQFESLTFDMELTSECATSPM
Sequence of Steroid hormone receptor ERR1 (Homo sapiens) (P11474 whole entry, looked up, the tested form may be a part): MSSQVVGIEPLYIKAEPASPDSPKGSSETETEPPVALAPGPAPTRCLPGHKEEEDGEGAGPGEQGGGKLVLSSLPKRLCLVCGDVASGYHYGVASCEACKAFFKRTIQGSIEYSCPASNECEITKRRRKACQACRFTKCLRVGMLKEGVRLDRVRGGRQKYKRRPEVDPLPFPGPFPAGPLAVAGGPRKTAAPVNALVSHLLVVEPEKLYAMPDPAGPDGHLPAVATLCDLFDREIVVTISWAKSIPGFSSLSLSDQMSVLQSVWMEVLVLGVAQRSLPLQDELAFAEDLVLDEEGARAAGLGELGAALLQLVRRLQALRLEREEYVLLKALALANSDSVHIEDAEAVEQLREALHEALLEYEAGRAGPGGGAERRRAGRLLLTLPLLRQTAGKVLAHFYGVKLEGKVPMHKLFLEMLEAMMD

For `CCCCCCCCCC(C)=O`, the outcome [1] was “inactive”, the outcome [2] was “inactive” and the outcome [3] was “inactive”. The outcome [4] was “inactive”, the outcome [5] was “inactive” and the outcome [6] was “inactive”. The outcome [7] was “inactive”, the outcome [8] was “inactive” and the outcome [9] was “inactive”. The outcome [10] was “inactive”, the outcome [11] was “inactive” and the outcome [12] was “inactive”. For the same compound, the outcome [13] was “inactive”, the outcome [14] was “inactive” and the outcome [15] was “inactive”. For the same compound, the outcome [16] was “inactive”, the outcome [17] was “inactive” and the outcome [18] was “inactive”.

With `Nc1ncnc2nc[nH]c12` the outcome [1] was “inactive”, the outcome [2] was “inactive” and the outcome [3] was “inactive”. For the same compound, the outcome [4] was “inactive”, the outcome [5] was “inactive” and the outcome [6] was “inactive”. For the same compound, the outcome [7] was “inactive”, the outcome [8] was “inactive” and the outcome [10] was “inactive”. For the same compound, the outcome [11] was “inactive”, the outcome [12] was “inactive” and the outcome [13] was “inactive”. For the same compound, the outcome [14] was “inactive”, the outcome [16] was “inactive” and the outcome [17] was “inactive”. The outcome [18] was “inactive”.

In the case of `CC(=O)OC1CCCCC1C(C)(C)C` (configuration not stated), the outcome [1] is reported as “inactive”, the outcome [2] is reported as “inactive” and the outcome [3] is reported as “inactive”. For the same compound, the outcome [4] was “inactive”, the outcome [5] was “inactive” and the outcome [6] was “inactive”. For the same compound, the outcome [7] was “inactive”, the outcome [8] was “inactive” and the outcome [9] was “inactive”. For the same compound, the outcome [10] was “inactive”, the outcome [11] was “inactive” and the outcome [12] was “inactive”. For the same compound, the outcome [13] was “inactive”, the outcome [14] was “inactive” and the outcome [19] was “inactive”. For the same compound, the outcome [15] was “inactive”, the outcome [16] was “inactive” and the outcome [17] was “inactive”. The outcome [18] was “inactive”.

With `C=C[C@@]1(C)CC(=O)[C@]2(O)[C@@]3(C)[C@@H](O)CCC(C)(C)[C@@H]3[C@H](O)[C@H](OC(C)=O)[C@@]2(C)O1` the AC50 [1] was 0.803 µM (active), the outcome [2] was “inactive” and the AC50 [3] was 0.433 µM (active). For the same compound, the outcome [4] was “inactive”, the outcome [5] was “inactive” and the outcome [6] was “inactive”. For the same compound, the outcome [7] was “inactive”, the outcome [8] was “inactive” and the outcome [9] was “inactive”. The outcome [10] was “inactive”, the outcome [11] was “inactive” and the outcome [12] was “inactive”. The outcome [13] was “inactive”, the AC50 [14] was 2.1 µM (active) and the AC50 [15] was 2.1 µM (active). For the same compound, the outcome [16] was “inactive”.

In the case of `c1ccc2cnccc2c1`, the outcome [1] is reported as “inactive”, the outcome [2] is reported as “inactive” and the AC50 [3] is reported as 27.6 µM (active). The outcome [4] was “inactive”, the outcome [5] was “inactive” and the outcome [6] was “inactive”. For the same compound, the outcome [7] was “inactive”, the outcome [8] was “inactive” and the outcome [10] was “inactive”. The outcome [11] was “inactive”, the outcome [12] was “inactive” and the outcome [13] was “inactive”. The outcome [14] was “inactive”, the outcome [15] was “inactive” and the outcome [20] was “inactive”. The outcome [16] was “inactive”, the outcome [17] was “inactive” and the outcome [18] was “inactive”.

For `CC1C(C)(C)C2=C(C(=O)CCC2)C1(C)C` (configuration not stated), the outcome [1] was “inactive”, the outcome [2] was “inactive” and the AC50 [3] was 6.01 µM (active). The outcome [4] was “inactive”, the outcome [5] was “inactive” and the outcome [6] was “inactive”. For the same compound, the outcome [7] was “inactive”, the outcome [8] was “inactive” and the outcome [9] was “inactive”. For the same compound, the outcome [10] was “inactive”, the outcome [11] was “inactive” and the outcome [12] was “inactive”. For the same compound, the outcome [13] was “inactive”, the outcome [14] was “inactive” and the outcome [19] was “inactive”. The AC50 [15] was 11.5 µM (active), the outcome [20] was “inactive” and the outcome [16] was “inactive”. For the same compound, the outcome [17] was “inactive”.

In the case of `CC(=O)OCCc1ccccc1`, the outcome [1] is reported as “inactive”, the outcome [2] is reported as “inactive” and the outcome [3] is reported as “inactive”. For the same compound, the outcome [4] was “inactive”, the outcome [5] was “inactive” and the outcome [6] was “inactive”. For the same compound, the outcome [7] was “inactive”, the outcome [9] was “inactive” and the outcome [10] was “inactive”. The outcome [11] was “inactive”, the outcome [12] was “inactive” and the outcome [13] was “inactive”. The outcome [14] was “inactive”, the outcome [19] was “inactive” and the outcome [15] was “inactive”. The outcome [16] was “inactive”.
